Assay results taken from PubChem BioAssay AID651812 (National Center for Advancing Translational Sciences (NCATS), 2012).
Among all 2,100 compounds or so, about 650 (31%) were called active. Another 16% or so got no clear call; they are omitted. Calls come from the whole dose curve; as a rule, active = well fitted inhibition curve with a large enough effect; inconclusive = small, poorly fitted or top-dose-only effect; inactive = flat fitted curve, though single readings scatter. Some of the results follow. Where a call stands in place of a potency, no number is given.

Assay: qHTS for inhibitors of Vif-A3G interactions: Cherry picks; note: nearly all actives have a fitted effect of over 80% in size
Details: HeLa A3G-eYFP + Vif (tagged APOBEC3G with the HIV-1 protein that degrades it), 24 h; Potency: eYFP fluorescence increase; series mostly up to 36.9 µM
Method in brief: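 Cherry-picked compounds tested at several concentrations on A3G-eYFP/Vif HeLa cells for 24 hours; loss of Vif-driven degradation read as eYFP fluorescence by cytometric plate imaging, 488 nm excitation, 500-530 nm emission.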
Potency is the fitted concentration of half-maximal effect.

Q: With `c1ccc(Nc2nc(-c3ccccn3)cs2)cc1` as the molecule, how does the Potency read?
A: inactive

Q: With `CC(=O)c1ccc2cccc3c2c1N=CN3C` as the molecule, how does the Potency read?
A: 15.8 µM (active)

Q: With `NC(=S)N/N=C\c1ccc(-c2cccc(Cl)c2Cl)o1` as the molecule, how does the Potency read?
A: inactive

Q: For `CCN(CC)c1ccc2cc(-c3nc(-c4ccc(Cl)cc4Cl)cs3)c(=O)oc2c1`, which Potency is on record?
A: 2.91 µM (active)

Q: For `O=[N+]([O-])c1ccc(N/N=C/c2c[nH]c3ccccc23)c(S(=O)(=O)Nc2ccc(Cl)cc2)c1`, which Potency is on record?
A: 18.4 µM (active)

Q: With `Nc1[nH]c2cc([N+](=O)[O-])ccc2c1-c1ccccn1` as the molecule, how does the Potency read?
A: 8.2 µM (active)

Q: For `C=CCN1C(=O)c2cccc3c(N4CCCCC4)ccc(c23)C1=O`, which Potency is on record?
A: 20.6 µM (active)

Q: Which Potency does the source give for `CCn1c(SCC(=O)N/N=C/c2ccc(C)s2)nc2ccccc21` here?
A: inactive

Q: For `CCN(CC)c1ccc2cc(-c3nnc(-c4cccc(Cl)c4)o3)c(=O)oc2c1`, which Potency is on record?
A: 1.3 µM (active)

Q: With `COC(=O)C1CCC(=O)N1C(c1ccc(OC)cc1)c1cc(OC)c(OC)c(OC)c1` (centres undefined) as the molecule, how does the Potency read?
A: inactive

Q: With `CC(=O)Nc1cccc(-c2ccnc3c2CC(C(=O)Nc2ccc4c(c2)OCO4)O3)c1` (centres undefined) as the molecule, how does the Potency read?
A: inactive

Q: With `O=c1[nH]c2ccccc2n2c(C(F)(F)F)nnc12` as the molecule, how does the Potency read?
A: 16.4 µM (active)

Q: Which Potency does the source give for `N=C1C(c2nc3ccccc3[nH]2)=C(O)CN1c1ccccc1` here?
A: inactive

Q: For `CC1(C)Cc2c(sc3ncnc(NNC(=S)NCc4ccccc4)c23)CO1`, which Potency is on record?
A: inactive

Q: Which Potency does the source give for `COc1cc(/C=C2/CCC/C(=C\c3cc(O)c(OC)c(Cl)c3)C2=O)cc(Cl)c1O` here?
A: 18.4 µM (active)

Q: For `COc1ccccc1N1C(=O)c2cccc3c(C(=O)O)ccc(c23)C1=O`, which Potency is on record?
A: inactive

Q: With `Oc1ccc(-c2nc(-c3ccc(O)c(O)c3)cs2)cc1` as the molecule, how does the Potency read?
A: inactive

Q: For `COc1ccc(COc2cc(-c3cccc(OC)c3)nc3ccc(NC(=O)C(C)C)cc23)cc1`, which Potency is on record?
A: inactive

Q: For `Cc1cc(C)c(N2C(=O)CC(Sc3ccccc3N)C2=O)c(C)c1` (centres undefined), which Potency is on record?
A: inactive

Q: Which Potency does the source give for `C[n+]1ccc(/C=C/c2c[nH]c3ccccc23)cc1` here?
A: 11.6 µM (active)

Q: For `COc1ccccc1NS(=O)(=O)c1cc([N+](=O)[O-])ccc1N/N=C/c1c[nH]c2ccccc12`, which Potency is on record?
A: 16.4 µM (active)

Q: Which Potency does the source give for `Cc1ccc(Cc2c(C3CCCCC3)nc3ccc(C)cn23)cc1` here?
A: inactive

Q: For `Nc1c(C(=O)c2ccccc2)sc2nsc(SCCN3CCCC3)c12`, which Potency is on record?
A: 19.8 µM (active)

Q: For `CCN(CC)c1ccc(NC(=O)c2ccc(=O)[nH]c2)cc1S(=O)(=O)Nc1ccccc1OC`, which Potency is on record?
A: inactive

Q: Which Potency does the source give for `COc1ccc(NC(=O)c2sc3nc(-c4ccc(OC)cc4)cc(C(F)(F)F)c3c2N)cc1` here?
A: 0.731 µM (active)

Q: Which Potency does the source give for `CCNC(=S)N/N=C(\C)c1ccc(N2CCOCC2)cc1` here?
A: inactive

Q: For `CCOc1ccc(NC(=O)/C(C#N)=C/c2ccc(N3CCCC3)c(C)c2)cc1`, which Potency is on record?
A: 6.51 µM (active)

Q: Which Potency does the source give for `COc1cccc(N2CC(O)=C(c3nc4ccccc4c(=O)[nH]3)C2=N)c1` here?
A: inactive

Q: For `Cc1ccccc1/C=C\c1nc2ccccc2c(=O)[nH]1`, which Potency is on record?
A: inactive

Q: With `CCOc1ccc(CN2C(=O)c3ccccc3Sc3ccc(C(=O)O)cc32)cc1` as the molecule, how does the Potency read?
A: inactive

Q: Which Potency does the source give for `Cn1c(=O)c2cc(NC(=O)NCc3ccccc3)ccc2n1C/C=C/c1ccccc1` here?
A: inactive

Q: With `CCN(CC)S(=O)(=O)c1cc([N+](=O)[O-])ccc1N=Nc1c(O)[nH]c2ccccc12` as the molecule, how does the Potency read?
A: 20.6 µM (active)

Q: Which Potency does the source give for `CCCCCS(=O)(=O)c1oc(-c2cccs2)nc1S(=O)(=O)c1ccc(C)cc1` here?
A: inactive

Q: Which Potency does the source give for `CN(C)c1ccc(/C=C/c2ccnc3c(Cl)cccc23)cc1` here?
A: 23.1 µM (active)

Q: Which Potency does the source give for `CN(C)c1ccc(/C=C/c2nccc3ccccc23)cc1` here?
A: 23.1 µM (active)

Q: Which Potency does the source give for `Cc1cnc(NC(=O)CC(C)c2ccccc2)s1` (centres undefined) here?
A: inactive

Q: With `Cc1ccc(-n2c(=O)c3ccc(C(=O)NCc4ccccc4Cl)cc3n(CC(=O)Nc3cccc(Cl)c3)c2=O)cc1` as the molecule, how does the Potency read?
A: inactive

Q: Which Potency does the source give for `COc1cccc(/C=N/NC(=O)c2cc3c(OC)c(OC)ccc3[nH]2)c1OC` here?
A: inactive

Q: With `COc1ccc(NC(=O)C2(C)Cc3c(-c4cccc(C(N)=O)c4)ccnc3O2)cn1` (centres undefined) as the molecule, how does the Potency read?
A: inactive

Q: With `COc1ccc(-n2c(O)c(/C=N/NS(=O)(=O)c3ccc(C)c([N+](=O)[O-])c3)c3ccccc3c2=O)cc1OC` as the molecule, how does the Potency read?
A: 11.6 µM (active)

Q: Which Potency does the source give for `CN(C)c1ccc(/C=C/C=C/c2ccnc3ccccc23)cc1` here?
A: 5.8 µM (active)

Q: Which Potency does the source give for `CCOC(=O)CSc1nc2c(c(=O)[nH]1)C(C)(CC)Cc1ccccc1-2` (centres undefined) here?
A: inactive

Q: For `NNC(=O)c1cc2sccc2s1`, which Potency is on record?
A: inactive

Q: For `Fc1ccc(CNc2nc3ccccc3n3nnnc23)cc1`, which Potency is on record?
A: 16.4 µM (active)

Q: For `N#Cc1ccc(-c2ccco2)nc1SCc1ccccc1`, which Potency is on record?
A: inactive

Q: Which Potency does the source give for `O=C1NC(=Nc2ccccc2Cl)S/C1=C\c1cc([N+](=O)[O-])ccc1O` here?
A: inactive

Q: Which Potency does the source give for `N#C/C(=C\c1ccccc1[N+](=O)[O-])C(=O)NCc1ccccc1` here?
A: inactive

Q: For `COc1ccc2c(c1)N(C)/C(=C/c1cccc[n+]1C)S2`, which Potency is on record?
A: 14 µM (active)

Q: Which Potency does the source give for `COc1cc(/C=C/C(=O)c2ccc(O)cc2)ccc1OCC#N` here?
A: inactive

Q: For `O=C(NCc1cccnc1)c1cccc(NS(=O)(=O)c2ccc(Br)cc2)c1`, which Potency is on record?
A: inactive

Q: For `COC(=O)C1=C(Nc2ccc(C)cc2)C=C(C)C(C(=O)OC)C1c1cccc(OC)c1` (centres undefined), which Potency is on record?
A: inactive

Q: For `COC(=O)c1sccc1S(=O)(=O)N(CC(=O)Nc1cc(F)ccc1F)c1ccc(C)c(C)c1`, which Potency is on record?
A: inactive

Q: For `CN(C)CCNc1ccc2ncn3c4ccc(O)cc4c(=O)c1c23`, which Potency is on record?
A: 20.6 µM (active)

Q: With `O=C(COC(=O)C12CC3CC(CC(Cl)(C3)C1)C2)N1CCCCC1` as the molecule, how does the Potency read?
A: inactive

Q: Which Potency does the source give for `COc1ccc(-c2cnc3c(NC=O)cc(-c4cc(OC)c(OC)c(OC)c4)cn23)cc1OC` here?
A: inactive

Q: For `Cc1cc(N)cc(C)c1-c1c(Br)cc(N)cc1Br`, which Potency is on record?
A: inactive

Q: Which Potency does the source give for `COc1ccc(OC)c(NC(=O)c2sc3nc(Cc4ccccc4)cc(C(F)(F)F)c3c2N)c1` here?
A: 4.61 µM (active)

Q: Which Potency does the source give for `CN(C)c1ccc(/C=C/c2cc(/C=C/c3ccc(N(C)C)cc3)c3ccccc3n2)cc1` here?
A: 6.51 µM (active)

Q: With `COc1cccc(C2=CC(c3cc(Br)ccc3F)n3nnnc3N2)c1` (centres undefined) as the molecule, how does the Potency read?
A: inactive

Q: Which Potency does the source give for `CCOC(=O)N1C/C(=C\c2ccccc2)C(=O)/C(=C/c2ccccc2)C1` here?
A: inactive

Q: Which Potency does the source give for `O=C(NCc1ccc2c(c1)OCO2)c1cc([N+](=O)[O-])ccc1N1CCCCC1` here?
A: inactive

Q: For `O=S(=O)(Nc1nc2n(n1)C(c1ccccc1)C=C(c1ccc(Cl)cc1)N2)c1ccccc1` (centres undefined), which Potency is on record?
A: 18.4 µM (active)

Q: For `CCOc1c(Cl)cc(/C=N/NC(N)=S)cc1OC`, which Potency is on record?
A: inactive

Q: Which Potency does the source give for `COc1ccc2c(C)cc(SCC(=O)N3CCOCC3)nc2c1` here?
A: 18.4 µM (active)
